A selection: hits, their analogues and other compounds. The true share with any hit is near 3.1%.
CSC inhib: cancer stem cell viability inhibitors, primary screen, luminescence; hit rate 1.1% among 300,000; inhibition, % at 7.5 µM; cancer stem cell-like cells viability; in the data active means inhibition above about 75%; inconclusive means no clear call, values can overlap the other calls; tested in HMLE shEcad cells
PP1 inh: PP1-alpha phosphatase inhibitors, primary screen, counter-screen for PP5 inhibitor project, biochemical, fluorescence, OMFP substrate, single point; inhibition, % at 6.7 µM; AID 2235, 2010; purified PP1alpha; hit rate 0.9% among 320,000;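 active means inhibition above the mean inhibition of all tested compounds plus 3 SD, computed separately for each screening campaign, cut at about 15% in these data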
Target sequence (P62136 whole entry, looked up): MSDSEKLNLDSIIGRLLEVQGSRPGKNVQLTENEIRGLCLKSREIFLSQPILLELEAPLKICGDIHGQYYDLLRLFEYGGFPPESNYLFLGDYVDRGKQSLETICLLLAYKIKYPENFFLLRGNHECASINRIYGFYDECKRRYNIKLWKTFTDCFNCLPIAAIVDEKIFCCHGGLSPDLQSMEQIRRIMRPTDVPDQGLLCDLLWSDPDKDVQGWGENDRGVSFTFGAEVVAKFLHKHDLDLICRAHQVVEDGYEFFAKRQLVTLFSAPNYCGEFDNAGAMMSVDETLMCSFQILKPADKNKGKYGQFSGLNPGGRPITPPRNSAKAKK
Beta apoptosis: inhibitors of cytokine-induced beta cell apoptosis, primary screen, luminescence. INS-1E cytokine-induced death, ATP luminescence, 48 h; percent of positive-control rescue, neutral wells zero. protection from apoptosis, % (no concentration beside the values). hit rate 0.8% among 300,000;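 active means Every replicate reaches about 75%, or at least half do and their mean reaches it too, limit read from the data; inconclusive means At least half of replicates reach the limit but their mean does not; inactive means Under half of replicates reach the limit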;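 further: higher means more ATP so stronger rescue from cytokine killing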
PP5 inh: PP5 phosphatase inhibitors, primary screen, biochemical, fluorescence; hit rate 0.18% among 320,000; Serine/threonine-protein phosphatase 5 (Homo sapiens), P53041; inhibition, % at 6.7 µM; purified PP5c, OMFP substrate fluorescence;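 active means inhibition above the campaign's mean inhibition across all tested compounds plus 3 SD, cut at about 9.5% in these data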
SKKanGAS inh: S. pyogenes SKKanGAS growth inhibitors in kanamycin, primary screen, streptokinase expression inhibitor project, SKKanGAS strain, BacTiter-Glo luminescence; 6 h; inhibition, % at 7.5 µM; hit rate 1.3% among 300,000; AID 1662, 2009;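 active means mean replicate score, as percent of positive control median, at least 50; inconclusive means mean below 50 but one replicate at or above 50; inactive means mean and every replicate below 50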;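 further: strain carries kanamycin resistance gene driven by streptokinase promoter and grows in 40 µg/ml kanamycin; loss of luminescence reflects streptokinase promoter inhibition or plain growth inhibition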
Each line names hits and unclear results; the compound was inactive in the other large screens.

COc1ccc(CNc2ncnc(N)n2)cc1	none
CC1Cc2cc(S(=O)(=O)N3CCC(C(=O)N4CCN(c5ccccc5F)CC4)CC3)ccc2N1C(=O)C1CC1 (stereo not given)	Beta apoptosis 75
Cc1ccc(-c2nc(-c3cccnc3)no2)cc1	none
CNC[C@H](CC1CCCCC1)NC[C@H](Cc1ccccc1)NCCC12CC3CC(CC(C3)C1)C2	PP1 inh 21, Beta apoptosis 114, SKKanGAS inh 98
COc1cc(/C=C/C(=O)CC(=O)/C=C/c2ccc(O)c(OC)c2)ccc1O	CSC inhib 94.3 (no result: Beta apoptosis)
COc1ccc(/C(C)=N/OCC(=O)N2CC3(C)CC2CC(C)(C)C3)cc1 (stereo not given)	none
CS(=O)(=O)N1CCN(c2ccc(NC(=O)c3ccc(-c4ccc(Cl)cc4)o3)cc2)CC1	none
CC1CCC(C(=O)c2c(O)c3ccccc3oc2=O)CC1 (stereo not given)	SKKanGAS inh 53
C[C@@H]1CN(c2c(F)c(F)c3c(=O)c(C(=O)O)cn(C4CC4)c3c2F)C[C@H](C)N1	SKKanGAS inh 64.6 (no result: CSC inhib, PP1 inh, Beta apoptosis, PP5 inh)
COc1ccc([C@H]2CC(=O)C=C(c3ccnc4ccc(Cl)cc34)C2)cc1	Beta apoptosis 89 (no result: SKKanGAS inh)
COc1ccc(C)cc1N=Nc1ccc(O)c2ncccc12	SKKanGAS inh 93.8 (no result: CSC inhib, PP1 inh, Beta apoptosis, PP5 inh)
Cc1cc(-c2ccccc2)n(-c2cc(N/N=C/c3ccccc3O)ncn2)n1	CSC inhib 105, PP1 inh 16, Beta apoptosis 77 (no result: SKKanGAS inh)
C(=N\Nc1nc2ccccc2[nH]1)/c1cccc2nccnc12	none
COc1ccc(C(=NNc2ccccc2C(=O)O)c2ccc(OC)cc2)cc1	none
C=C(C)COc1ccc(-c2n[nH]c(C)c2-c2ccc(Br)cc2)c(O)c1	CSC inhib 101, SKKanGAS inh 99
Cc1ccc(NC(=O)C2CCCN(S(=O)(=O)c3ccc4[nH]c(=O)ccc4c3)C2)c(C)c1 (stereo not given)	none (no result: CSC inhib, Beta apoptosis)
CC1=NN(c2nc(-c3ccc(C)cc3)cs2)C(=O)C1N=Nc1ccc(C(N)=O)cc1 (stereo not given)	Beta apoptosis 79
COc1ccc(/C(C)=N/Nc2nc(C)cc(-c3ccccc3)n2)cc1	Beta apoptosis 83
COc1cccc(CN(C)C(=O)CNC(=O)c2ccc(-c3ccccc3)cc2)c1OC	none
COc1ccc(C2c3ccsc3CCN2C(=O)C(C)(C)C)cc1 (stereo not given)	SKKanGAS inh 50
O=C1CC(c2ccc(F)cc2)CC2=C1C=Nc1ccccc1N2 (stereo not given)	CSC inhib 103
CCCC(=O)NC(c1ccc(N(C)C)cc1)c1ccc2cccnc2c1O (stereo not given)	CSC inhib 152, Beta apoptosis 96
CCOCCCN(C(=O)c1snc(C(N)=O)c1N)C(C(=O)NC1CCCC1)c1ccc(F)cc1 (stereo not given)	none
CC1CCN(C(=O)CN2C(=O)NC(C)(c3ccc4ccccc4c3)C2=O)CC1 (stereo not given)	none (no result: PP1 inh, PP5 inh, SKKanGAS inh)
CCc1ccc(Nc2n[n+](-c3ccccc3)c(-c3ccc(SC)cc3)s2)cc1	none
Cc1ccccc1C(=O)NC(=S)N(C)CCc1ccccn1	none
CCOC(=O)c1c[nH]c2ccc3ccccc3c2c1=O	none
COc1ccccc1NC(=O)c1ccc(NC(=O)c2cc3c(s2)CCC3)cc1	SKKanGAS inh 73.1
O=C1NN(c2ccccc2)C(=O)/C1=C\c1ccccc1	none (no result: PP1 inh, PP5 inh)
O=C(Nc1cccc(-c2csc(Nc3ccc(Cl)cc3)n2)c1)c1cc([N+](=O)[O-])cc(C(F)(F)F)c1	CSC inhib 108, SKKanGAS inh inconclusive
Cc1cc2nc3c(=O)n(CCc4ccccc4)c(=O)[nH]c3nc2cc1N	none
CC(=O)OCCNc1cc(Sc2nc3ccccc3[nH]2)c2nonc2c1[N+](=O)[O-]	SKKanGAS inh 53
CCC1CCC(N2CCN(c3cccc(OC)c3)CC2)CC1 (stereo not given)	none (no result: PP1 inh, PP5 inh)
Nc1nc(=S)c2ncn(C3OC(CO)C(O)C3O)c2[nH]1 (stereo not given)	CSC inhib 90.1
O=C(Nc1ccccc1Oc1ccccc1)c1cccs1	none
O=C(Nc1ccc(Cl)cc1)c1nc[nH]c1C(=O)NCCN(CCNC(=O)c1[nH]cnc1C(=O)Nc1ccc(Cl)cc1)CCNC(=O)c1[nH]cnc1C(=O)Nc1ccc(Cl)cc1	CSC inhib 101, Beta apoptosis 104 (no result: PP1 inh, PP5 inh, SKKanGAS inh)
Cc1ccc2c(C)c(C(=O)Nc3ccc(S(=O)(=O)Nc4onc(C)c4C)cc3)oc2c1	SKKanGAS inh 65 (no result: Beta apoptosis)
O=C(COc1cccc(Br)c1)NN=C1c2ccccc2-c2ccccc21	none
Cc1ncc(CN2CCCC(C(=O)Nc3ccc(-c4cccc(F)c4)cc3)C2)s1 (stereo not given)	CSC inhib 101.0 (no result: PP1 inh, PP5 inh)
Cc1ccc(-c2csc(NC(=O)c3c(C)noc3C)n2)s1	Beta apoptosis 123.9 (no result: PP1 inh, PP5 inh, SKKanGAS inh)
COc1ccc(C(CC(=O)Nc2cc(C)ccn2)N2Cc3ccccc3C2=O)cc1 (stereo not given)	none
CC(C)(C)N(Cc1ccccc1)C(=O)COc1cccnc1[N+](=O)[O-]	SKKanGAS inh 52
O=C(CCCNC(=O)c1ccc(Cl)cc1)Nc1ccccc1C(F)(F)F	none
COc1cccc(CNC(=O)CCN2C(=O)[C@@H]3Cc4ccccc4CN3C2=O)c1	none
C#CCOc1ccc(CNC[C@H]2O[C@@H](n3cnc4c(N)ncnc43)[C@H](O)[C@@H]2O)cc1	none (no result: CSC inhib, PP1 inh, PP5 inh, SKKanGAS inh)
C/C(Cn1nnc([N+](=O)[O-])n1)=N\NC(=O)c1ccccc1Cl	Beta apoptosis 80
Cc1cccc(Cn2nc(-n3cccc3)c3c(C)cc(C)nc32)c1	SKKanGAS inh 55
Oc1ccc(C[C@@H]2CNC(=S)N2CCCCC2CCCCC2)cc1	CSC inhib 115.0
CC(C)NC(=O)CSc1nnc(-c2ccc3ncccc3c2)n1C	none
CN1CCC(=NNC(=O)CN(c2ccc([N+](=O)[O-])cc2)S(=O)(=O)c2ccccc2)CC1	none (no result: Beta apoptosis)
COCCCN1C(=O)/C(=C/c2ccc(CNS(=O)(=O)c3ccccc3)o2)C(C(=O)OC)=C1C	SKKanGAS inh inconclusive
Clc1ccc(-c2csc(N3CCc4ccccc4C3)n2)cc1	SKKanGAS inh 56
Cc1cccc(NC(=O)CNC(=O)CCc2nc3sc4c(c3c(=O)[nH]2)CCCC4)c1C	none
CCCCNC(=S)Nc1cccc(S(=O)(=O)NC2=NCCC2)c1	PP1 inh 16.2
COc1ccc(C[C@H]2CN3C(=NC[C@@H]3C(C)C)N2CCNC(=O)CCC2CCCCC2)cc1	none
C=CCn1c(SCC(=O)Nc2nccs2)nnc1-c1cc2cccc(OC)c2o1	PP1 inh 17
Cc1ccnc(NC(=O)C(C)N2C(=O)c3ccccc3S2(=O)=O)c1 (stereo not given)	none
Cc1ccccc1N=Nc1ccc(O)c2ncccc12	CSC inhib 99.3, Beta apoptosis 98.7, SKKanGAS inh 105.1
Cc1nn(C)c(Cl)c1CN1CCCC(C(=O)Nc2ccc(-c3cscn3)cc2)C1 (stereo not given)	SKKanGAS inh 50.1
COc1cc(CNc2ccc(CNc3ncn[nH]3)cc2)ccc1OCc1ccccc1	CSC inhib 90
O=C(/C=C/c1ccc2c(c1)OCO2)NCCSCc1c(Cl)cccc1Cl	CSC inhib 98
CN(CCc1ccccc1)C1CCCN(S(=O)(=O)CC(F)(F)F)C1 (stereo not given)	none
O=C(Nc1ccc(-c2csc(Nc3ccc(Cl)cc3)n2)cc1)c1cc([N+](=O)[O-])cc(C(F)(F)F)c1	CSC inhib 149, SKKanGAS inh 75
N#Cc1ccc(NC(=O)Nc2ccc(Oc3ccc(NC(=O)Nc4ccc(C#N)cc4)cc3)cc2)cc1	PP1 inh 17
COCc1cc(=O)[nH]c(Nc2nc3ccc(C)cc3o2)n1	Beta apoptosis 80, SKKanGAS inh 70 (no result: CSC inhib)
